The experiment has as its system HCoV-229E. Also on record: species or system Huh-7; HTS, protection from HCoV-229E induced cell death, luminescent cell viability (CellCounting-Lite 2.0), inhibition rate. Particulars: 24 h post infection, 1 h compound pre-incubation, 10 µM, inhibitor.

Where a name gives a salt, the structure may show the parent alone. Read-outs that look alike come from different tables or passages of the source. Out of some 3,300 compounds screened, about 95 (3%) showed an effect of 50% or more. Only a selection was taken, and strong results are over-represented in it overall.

Take `C[C@@H]1O[C@@H](O[C@H]2[C@H](O)[C@@H](O)[C@H](OC[C@H]3O[C@@H](OC(=O)[C@]45CCC(C)(C)C[C@H]4C4=CC[C@@H]6[C@@]7(C)CC[C@H](O[C@@H]8OC[C@H](O)[C@H](O)[C@H]8O)[C@@](C)(CO)[C@@H]7CC[C@@]6(C)[C@]4(C)CC5)[C@H](O)[C@@H](O)[C@@H]3O)O[C@@H]2CO)[C@H](O)[C@H](O)[C@H]1O` [Hederacoside D]: the “229E Inhibition rate” value (229E Inhibition rate, 24 h) was determined as 40.4%. As to `N[C@@H](Cc1ccc(O)c([N+](=O)[O-])c1)C(=O)O` [3-Nitro-L-tyrosine], the “229E Inhibition rate” value is 8%. On the same count and under the same terms, the value for `COc1ccc(/C=C/c2cc(OC)cc(=O)o2)cc1` [Yangonin] was 44%; that for `OCc1ccccc1O` [Salicyl alcohol] was 51.5%. On to `COc1cc(C(C)=O)ccc1O` [Apocynin], for which the “229E Inhibition rate” value was 5.3%. For `CC(C)C(O)C(=O)O` (stereo not shown) [2-Hydroxy-3-methylbutanoic acid], the “229E Inhibition rate” value was 20.4%. The same measure, in the same setting: the value for `COc1ccc(-c2oc3c(CCC(C)(C)O)c(O)cc(O)c3c(=O)c2O)cc1` [Wushanicaritin] was 51.4%; that for `O=C1c2c(O)cc(O)cc2O[C@H](c2ccc(O)cc2)[C@H]1O` [Dihydrokaempferol] was 9.9%; that for `CC(=O)c1ccc(O)c(C)c1` [4'-Hydroxy-3'-methylacetophenone] was 11.7%.

For `c1cc2c(cc1[C@H]1OC[C@H]3[C@@H]1CO[C@@H]3c1ccc3c(c1)OCO3)OCO2` [Sesamin], the “229E Inhibition rate” value amounted to 15.4%. Still for that read-out and setting: then `CC(=O)OCCC(C)CCC=C(C)C` (stereo not shown) [Citronellyl acetate], with 16.2%; and `COc1cc([C@@H]2OC[C@@H]3[C@H]2CO[C@H]3c2cc(OC)c(O)c(OC)c2)cc(OC)c1O` [(-)-Syringaresinol], with 16.7%; and `CCC1(c2ccc(O)cc2)NC(=O)N(C)C1=O` (stereo not shown) [4-Hydroxymephenytoin], with 55.5%. For the molecule `CC1(C)CCC2(CO)C(=C3C=CC4C5(C)CCC(OC6OC(COC7OC(CO)C(O)C(O)C7O)C(OC7OC(CO)C(O)C(O)C7O)C(O)C6O)CC5C(C)(CO)CC4(C)C3(C)CC2O)C1` (stereo not shown) [Clinodiside A], the “229E Inhibition rate” value was 8.8%. Still for that read-out and setting: the value for `Cc1cc(O)c2c(c1)C(=O)c1cccc(O[C@@H]3O[C@H](CO)[C@@H](O)[C@H](O)[C@H]3O)c1C2=O` [Chrysophanol 8-O-glucoside] was 8.4%; that for `COc1cc(-c2coc3cc4c(c(O)c3c2=O)OCO4)cc(O)c1OC` [Dichotomitin] was 53.3%; that for `COC(=O)c1ccc(OC)c(O)c1` [Methyl isovanillate] was 12.8%. Turning to `O=C(/C=C/c1ccc(O)c(O)c1/C=C/c1ccc(O)c(O)c1)O[C@H](Cc1ccc(O)c(O)c1)C(=O)O` [Salvianolic acid A], the “229E Inhibition rate” value stood at 17.8%.

Turning to `O=c1c(O[C@@H]2OC[C@@H](O)[C@H](O)[C@H]2O)c(-c2ccc(O)c(O)c2)oc2cc(O)cc(O)c12` [Reynoutrin], the “229E Inhibition rate” value amounted to 19.1%.

For `CCC(O)CC` [3-Pentanol], the “229E Inhibition rate” value is recorded as 19%. On the same count and under the same terms, the value for `CO[C@@H]1[C@@H](OC)[C@H](C)[C@@](O)(CC(=O)O)O[C@H]1[C@H](C)[C@H]1O[C@@]2(CC[C@@](C)([C@H]3CC[C@@](C)([C@@H]4O[C@@H]([C@H]5O[C@](C)(O)[C@H](C)C[C@@H]5C)C[C@@H]4O[C@@H]4C[C@H](OC)[C@@H](OC)[C@H](C)O4)O3)O2)C[C@H](O)[C@H]1C` [Maduramicin (ammonium)] was 3.4%; that for `O=C(/C=C/c1ccc(O[C@@H]2O[C@H](CO)[C@@H](O)[C@H](O)[C@H]2O[C@@H]2OC[C@](O)(CO)[C@H]2O)cc1)c1ccc(O)cc1O` [Isoliquiritin apioside] was 63.8%; that for `C[C@H](O)C(=O)O` [L-Lactic acid] was 58.1%. For the molecule `CO[C@H]([C@H](C)[C@H]1O[C@@]2(CC[C@@](C)([C@H]3CC[C@@](C)([C@@H]4O[C@@H]([C@H]5O[C@@](O)(CO)[C@H](C)C[C@@H]5C)C[C@@H]4C)O3)O2)C[C@H](O)[C@H]1C)[C@H](C)C(=O)O` [Monensin B], the “229E Inhibition rate” value came to 55.3%. The same measure, in the same setting: then `c1cc2c(cc1[C@H]1OC[C@@H]3[C@H]1CO[C@H]3c1ccc3c(c1)OCO3)OCO2` [(-)-Asarinin], with 9.2%; and `O=C1/C(=C/c2ccc(O)c(O)c2)COc2cc(O)ccc21` [Sappanone A], with 15.6%. Same read-out and setting: then `CCCCCC1C(=O)CCC1CC(=O)OC` (stereo not shown) [Methyl dihydrojasmonate], with 54.7%; and `C=C(C)[C@H](CC=C(C)C)Cc1c(O)cc(OC)c2c1O[C@H](c1ccc(O)cc1O)CC2=O` [Kurarinone], with 19.7%. The same measure, in the same setting: the value for `COc1ccc(CC(=O)O)cc1` [2-(4-Methoxyphenyl)acetic acid] was 0%; that for `CC(C)(O)[C@@H]1CC[C@](C)([C@H]2[C@@H](O)C[C@@]3(C)[C@@H]4C[C@H](O)[C@H]5C(C)(C)[C@@H](O[C@@H]6OC[C@@H](O)[C@H](O)[C@H]6O[C@@H]6O[C@H](CO)[C@@H](O)[C@H](O)[C@H]6O)CC[C@@]56C[C@@]46CC[C@]23C)O1` [Astragaloside III] was 10.8%. With `CC/C=C/CC1C(=O)CCC1CC(=O)OC` (stereo not shown) [Methyl 2-(3-oxo-2-(pent-2-en-1-yl)cyclopentyl)acetate], the “229E Inhibition rate” value worked out at 22%. The same measure, in the same setting: the value for `C=C1[C@@H](O)[C@]2(O)OC[C@]34[C@H]2[C@@]2(C)[C@H](O)C(=O)C=C(C)[C@@H]2C[C@H]3OC(=O)[C@H](O)[C@@]14O` [Eurycomanone] was 53.4%; that for `C[C@@H]1CC[C@]2(C(=O)O[C@@H]3O[C@H](CO)[C@@H](O)[C@H](O)[C@H]3O)CC[C@]3(C)C(=CC[C@@H]4[C@@]5(C)C[C@@H](O)[C@H](O)[C@@](C)(CO)[C@@H]5CC[C@]43C)[C@@H]2[C@]1(C)O` [Niga-ichigoside F1] was 20.4%. On the same count and under the same terms, then `CC1(C)CCC[C@]2(C)[C@@H](C=O)C(C=O)=CC[C@@H]12` [Polygodial], with 16.5%; and `O=C1C=CCO1` [2(5H)-Furanone], with 8.7%; and `O=Cc1cccs1` [2-Thiophenecarboxaldehyde], with 6.5%. Consider `O=c1c(O)c(-c2ccccc2)oc2cc(O)cc(O)c12` [Galangin], for which the “229E Inhibition rate” value was found to be 8%.

On to `CC1(C)CCC[C@]2(C)[C@H]3CCO[C@]3(C)CC[C@@H]12` [Ambroxide], for which the “229E Inhibition rate” value is reported as 53.4%. On the same count and under the same terms, the value for `CC[C@@]1([C@H]2O[C@H]([C@H]3O[C@@](O)(CO)[C@H](C)C[C@@H]3C)C[C@H]2C)CC[C@H]([C@@]2(C)CC[C@]3(C[C@H](O)[C@@H](C)[C@@H]([C@H](C)[C@H](OC)[C@@H](C)C(=O)O)O3)O2)O1` [Monensin sodium salt] was 24.5%; that for `C[C@@H](O)C(=O)O` [D-(-)-Lactic acid (sodium)] was 8.1%; that for `CCOC(=O)/C=C/c1ccccc1` [Ethyl cinnamate] was 4%. `CCC/C=C1\OC(=O)C2=C1CC[C@@H](O)[C@H]2O` [Senkyunolide H]: the “229E Inhibition rate” value came to 47.8%. Same read-out and setting: then `C=C(C)[C@H](CC=C(C)C)Cc1c(O)cc(O)c2c1O[C@H](c1ccc(O)cc1O)CC2=O` [sophoraflavanone G], with 75.7%; and `O=c1cc(-c2ccc(O)c(O)c2)oc2cc(O)cc(O)c12` [Luteolin], with 0%; and `CCc1ccc(O)cc1` [4-Ethylphenol], with 20.1%.

Turning to `C[C@@H]1O[C@@H](O[C@H]2[C@H](O[C@H]3CC[C@@]4(C)[C@@H](CC[C@]5(C)[C@@H]4CC=C4[C@@H]6CC(C)(C)CC[C@]6(C(=O)O[C@@H]6O[C@H](CO[C@@H]7O[C@H](CO)[C@@H](O)[C@H](O)[C@H]7O)[C@@H](O)[C@H](O)[C@H]6O)CC[C@]45C)[C@]3(C)CO)OC[C@H](O)[C@@H]2O)[C@H](O)[C@H](O)[C@H]1O` [Dipsacoside B], the “229E Inhibition rate” value was found to be 11.1%.

As to `C[C@@H]1O[C@@H](O[C@H]2[C@H](Oc3cc(O)c4c(=O)cc(-c5ccc(O)cc5)oc4c3)O[C@H](CO[C@@H]3O[C@H](CO)[C@@H](O)[C@H](O)[C@H]3O)[C@@H](O)[C@@H]2O)[C@H](O)[C@H](O)[C@H]1O` [Apigenin-7-O-(2G-rhamnosyl)gentiobioside], the “229E Inhibition rate” value is 22.2%. The same measure, in the same setting: the value for `COc1cc([C@H]2OC[C@H]3[C@@H]2CO[C@@H]3c2ccc(O[C@@H]3O[C@H](CO)[C@@H](O)[C@H](O)[C@H]3O)c(OC)c2)ccc1O[C@@H]1O[C@H](CO)[C@@H](O)[C@H](O)[C@H]1O` [Pinoresinol Diglucoside] was 23.6%. On to `CC1(C)[C@@H](O[C@H]2O[C@H](C(=O)O)[C@@H](O)[C@H](O)[C@H]2O[C@@H]2O[C@H](C(=O)O)[C@@H](O)[C@H](O)[C@H]2O)CC[C@]2(C)[C@H]3C(=O)C=C4[C@@H]5C[C@@](C)(C(=O)O)CC[C@]5(C)CC[C@@]4(C)[C@]3(C)CC[C@@H]12` [Diammonium Glycyrrhizinate], for which, under “229E Inhibition rate, 24 h”, the “229E Inhibition rate” value turned out to be 0%.

Take `C=C(C)[C@H](CC=C(C)C)Cc1c(O)cc(OC)c2c1O[C@H](c1ccc(O)cc1O)[C@@H](O)C2=O` [Kushenol I]: the “229E Inhibition rate” value is reported as 6.5%. On to `CCCCCCC[C@H](O)CC(=O)CCc1ccc(O)c(OC)c1` [8-Gingerol], for which the “229E Inhibition rate” value turned out to be 13.3%. Same read-out and setting: then `COc1cc(O)c(CC=C(C)C)c2c1C(=O)CC(c1ccc(O)cc1)O2` (stereo not shown) [Isoxanthohumol], with 23.6%. Still for that read-out and setting: the value for `O=C(O)C(O)Cc1cc2ccccc2[nH]1` (stereo not shown) [Indolelactic acid] was 16.7%. As for `C[C@@H]1O[C@H]2O[C@H]3[C@@H](OC[C@H](O)[C@@H]3O)OC(=O)[C@]34CCC(C)(C)C[C@H]3C3=CC[C@@H]5[C@@]6(C)C[C@H](O)[C@H](O[C@@H]7O[C@H](CO)[C@@H](O)[C@H](O)[C@H]7O[C@@H]7OC[C@H](OC(=O)C[C@](C)(O)CC(=O)O[C@@H]1[C@@H](O[C@@H]1OC[C@@H](O)[C@H](O)[C@H]1O)[C@H]2O)[C@H](O)[C@H]7O)[C@@](C)(CO)[C@@H]6CC[C@@]5(C)[C@]3(C)C[C@H]4O` [Tubeimoside II], the “229E Inhibition rate” value is listed as 0.9%. Same read-out and setting: then `CC(C)(O)CC[C@@H](O)[C@](C)(O)[C@H]1CC=C2C3=C(CC[C@@]21C)[C@@]1(C)C[C@H](O)[C@H](O)C[C@H]1C(=O)C3` [Podecdysone B], with 11.2%.

The record behind these values is publication PMC12431657, “Discovery and mechanistic insights of dibenzoylmethane as a broad spectrum inhibitor of coronavirus” (PLOS Pathogens, 2025).
